Results: PubChem BioAssay (NCATS)
Results filed as inconclusive are left out. Values without a mark were called inactive. The source made the active and inactive calls. Calls follow the shape of the dose curve; as a rule, active = well fitted inhibition curve with a large enough effect; inconclusive = small, poorly fitted or top-dose-only effect; inactive = flat fitted curve, though single readings scatter.
% is scaled to controls: 0 for no effect and ±100 for the full control effect; potency is read from the fitted curve at half-maximal effect.

Each compound was assayed on HEK293 (assay: Cytotoxic Profiling of Annotated Libraries Using Quantitative High-Throughput Screening (AID 1296008; also: nearly all actives have a fitted effect of over 60% in size)). Details: Five cell lines viability, CellTiter-Glo ATP luminescence, 48-72 h; max response: stronger effect = lower value.
In short: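 Cytotoxicity was measured as CellTiter-Glo ATP luminescence, read after 10 min at room temperature. Compound treatment of the cells lasted 48 or 72 hr at 37 degrees Celsius in a qHTS format.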
CC1(C)CC[C@]2(C(=O)O[C@@H]3O[C@H](CO)[C@@H](O)[C@H](O)[C@H]3O)CC[C@]3(C)C(=CCC4[C@@]5(C)C[C@@H](O)[C@H](O)C(C)(C)C5[C@H](O)C[C@]43C)[C@@H]2[C@@H]1O (some centres undefined) gave a max response of 1.53%.
In the case of COc1cc(C2c3cc4c(c(O)c3CC(CO)C2C(=O)O)OCO4)cc(OC)c1O (centres undefined), the Potency is reported as 2240 nM (active).
Cn1cncc1C(N)(c1ccc(Cl)cc1)c1ccc2c(c1)c(-c1cccc(Cl)c1)cc(=O)n2C (centres undefined) was tested, and the Potency was 259 nM (active).
CC1=CC(=O)[C@H]2C(C)(C)CCC[C@]2(C)[C@@]1(O)CO gave a max response of -15.2%.
In the case of COc1cc(-c2ncn(/C=C\C(=O)OC(C)C)n2)cc(C(F)(F)F)c1, the Potency is reported as 259 nM (active).
Compound C[C@@H]1O[C@@H](O[C@H]2[C@H](OC(=O)[C@]34CCC(C)(C)C[C@H]3C3=CCC5[C@@]6(C)C[C@H](O)[C@H](O[C@@H]7O[C@H](CO)[C@@H](O[C@H]8OC[C@](O)(CO)[C@H]8O)[C@H](O)[C@H]7O)[C@@](C)(CO)C6[C@H](O)C[C@@]5(C)[C@]3(C)C[C@H]4O)OC[C@H](O)[C@@H]2O)[C@H](O)[C@H](O)[C@H]1O[C@@H]1OC[C@@H](O)[C@H](O[C@@H]2OC[C@](O)(CO)[C@H]2O)[C@H]1O (some centres undefined) has a max response of 0.437%.
For N#Cc1cc(F)cc(-c2nc(-c3ccccn3)no2)c1, the max response was -8.23%.
In the case of COc1ccc(N(C)c2nc(C)nc3ccccc23)cc1, the Potency is reported as 7.3 nM (active).
C[C@@H]1C(=O)O[C@H]2[C@H](O)C34[C@H]5C[C@@H](C(C)(C)C)C36[C@@H](OC(=O)[C@@H]6O)O[C@@]4(C(=O)O5)[C@@]12O (some centres undefined) showed a max response of -1.33%.
COC(=O)Cc1cc2c(c([N+](=O)[O-])c1)N(C(=O)CC[C@H](N)C(=O)O)CC2 gave a max response of -4.25%.
CNC(=O)c1cccc(-c2ccc3c(N4CCOC[C@@H]4C)nc(N4CCOC[C@@H]4C)nc3n2)c1 was tested, and the Potency was 366 nM (active).
CC(O)/C=C/C1(O)C(C)C(O[C@@H]2O[C@H](CO)[C@@H](O)[C@H](O)[C@H]2O)C(O)CC1(C)C (some centres undefined) was tested, and the outcome was “inactive”.
C(#Cc1nc2ncccc2nc1OCCN1CCCC1)c1ccccc1 was tested, and the Potency was 1840 nM (active).
For C=CC(=O)Nc1cc(Nc2nccc(-c3c[nH]c4ccccc34)n2)c(OC)cc1N(C)CCN(C)C, the Potency was 5170 nM (active).
Compound C[C@@H]1O[C@@H](O[C@H]2[C@@H]3C=CO[C@@H](O[C@@H]4O[C@H](CO)[C@@H](O)[C@H](O)[C@H]4O)[C@@H]3[C@@]3(CO)O[C@@H]23)[C@H](OC(=O)/C=C/c2ccccc2)[C@H](O)[C@H]1O has a max response of -1.51%.
In the case of COC(=O)N(C)c1c(N)nc(-c2nn(Cc3ccccc3F)c3ncccc23)nc1N, the max response is reported as -0.877%.
Cc1ccc(C)c(OCCn2cc(C(=O)O)c3ccccc32)c1 was tested, and the max response was -0.983%.
Compound COC1CC(O[C@H]2CC[C@@]3(C)C(CCC4C3[C@H](OC(C)=O)[C@@H](OC(=O)/C=C/c3ccccc3)[C@]3(C)C(C(C)=O)CC[C@]43O)C2)OC(C)C1OC1CC(OC)C(OC2CC(OC)C(OC3OC(C)C(OC4OC(CO)C(O)C(O)C4O)C(OC)C3O)C(C)O2)C(C)O1 (some centres undefined) has a max response of -13.6%.
Compound CC(C)CNCc1ccc(-c2ccccc2S(=O)(=O)N2CCCC2)cc1 has a max response of -19.2%.
C=CC/C=C\C/C=C\CCCCCCCc1cccc(O)c1C(=O)O was tested, and the max response was -5.53%.
For CCNCc1nc2c(N)nc3ccccc3c2n1CC(C)(C)O, the max response was -9.18%.
Work on COC(=O)C1=COC(O[C@@H]2O[C@H](CO)[C@@H](O)[C@H](O)[C@H]2O)[C@H]2[C@@H]1[C@H](OC(=O)CCc1ccc(O)cc1)C[C@]2(C)O (some centres undefined) yielded a max response of 0.992%.
Compound CC(=O)c1ccc2c(c1)C(O)C(C(C)(C)O)O2 (centres undefined) has a max response of -3.07%.
For CC(C)[C@@H]1C(=O)N(S(C)(=O)=O)[C@@H]2CCN(C(=O)/C=C/CN3CCCCC3)[C@H]21, the max response was -1.35%.
In the case of COc1c2c(c(C)c3c1C(=O)OC3)OC1(C)CC(O)C34OC(OC)(CC(OC(C)=O)C3(C)C1C2)OC4(C)C (centres undefined), the max response is reported as -22.1%.
In the case of C[C@@H]1O[C@@H](O[C@H]2[C@H](O)[C@@H](O[C@@H]3O[C@H](CO)[C@@H](O)[C@H](O[C@@H]4O[C@H](CO)[C@@H](O)[C@H](O)[C@H]4O)[C@H]3O)[C@H](O[C@H]3CC[C@@]4(C)C(=CC[C@@H]5C4CC[C@@]4(C)C5C[C@@H]5OC6(CC[C@@](C)(CO[C@@H]7O[C@H](CO)[C@@H](O)[C@H](O)[C@H]7O)O6)[C@@H](C)[C@@H]54)C3)O[C@@H]2CO)[C@H](O)[C@H](O)[C@H]1O (some centres undefined), the max response is reported as 3.47%.
Compound C[C@H](C(=O)NC1CCCC1)N(C(=O)Cn1nnc(-c2ccc3c(c2)OCO3)n1)C1CCCCC1 has a max response of 2.96%.
For CC1=CC2/C=C(\C)CC[C@@H](O)[C@@H](O)[C@@H]3O[C@@H]3C(=O)[C@]23C(=O)N[C@@H](CC(C)C)[C@@H]3[C@@H]1C (some centres undefined), the max response was 1.09%.
COC(=O)C[C@H]1[C@]2(C)C3=C(C)[C@H](c4ccoc4)C[C@H]3O[C@@H]2[C@H](OC(C)=O)C2[C@](C)(C(=O)OC)C=CC(=O)[C@@]21C (some centres undefined) was tested, and the max response was -6.04%.
CCO[C@@H]1OC(=O)C[C@@H]1NC(=O)[C@@H]1CCCN1C(=O)[C@@H](NC(=O)c1ccc(N)c(Cl)c1)C(C)(C)C showed a max response of 1.39%.
For C=C1C(=O)O[C@@H]2/C=C(\C)C(=O)/C=C/[C@](C)(O)C[C@@H](OC(=O)C(C)C)[C@@H]12, the Potency was 805 nM (active).
With COc1c/c(=C2\C=c3ccccc3=N2)[nH]/c1=C\c1[nH]c(C)cc1C the Potency was 1300 nM (active).
CC1=C(C(=O)OCc2ccccc2)C(c2ccc(-c3ccccc3)cc2)NC(=O)N1CCCCCC(=O)O (centres undefined) gave a max response of -21.5%.
With O=C(Cc1ccc(-c2ccccc2)cc1)NC1CCC1 the max response was 2.52%.
CC(C)C1=CC2C(CC[C@]2(C)O)[C@](C)(O)CC1 (some centres undefined) gave a max response of -1.9%.
Work on Cc1c2cc(c(C(=O)O)c1C)OC1OC(C(O)C(O)C1O)C(O)C(O)C1OC(O2)C(O)C(O)C1O (centres undefined) yielded a max response of -0.813%.
Work on C=C1CC[C@H]2[C@@](C)(CCC(O)[C@@]2(C)CO)[C@@H]1CCC1=CCOC1=O (some centres undefined) yielded a max response of 3.62%.
For COc1ccc([C@@H]2OC[C@H]3[C@@H]2CO[C@@H]3c2ccc(OC3OC(CO)C(O)C(O)C3O)c(OC)c2)cc1OC (some centres undefined), the max response was -3.32%.
With CC(C)c1cc(C(=O)N2CC[C@@H](NC(=O)C3CC3)C2)n[nH]1 the max response was -9.12%.
